MITF TRPM1 HTS: increases MITF-driven TRPM1 promoter luciferase signal. SK-MEL-5 TRPM1-promoter luciferase, 24 h; % of positive control, neutral wells = 0. activation, % at 12.5 µM. 300,000 compounds, 0.75% hits. AID 588334;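 active = mean activation of at least 80% with every replicate also reaching 80%; inconclusive = mean reaches 80% but some replicate falls short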;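 also: 0% = neutral control wells and 100% = parthenolide positive control wells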
Wnt bcat act: activators of Wnt/beta-catenin signaling; Wnt/beta-catenin reporter cell assay, activator, plate reader; AID 743398; activation, % at 9.35 µM; 300,000 compounds, 1.2% hits; in the data active = activation above about 30%, passing the limit was not always enough; inconclusive = no clear call, values can overlap the other calls;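 also: 0% = neutral control wells and 100% = positive control wells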
Statin myotox sup: suppression of simvastatin myotoxicity. C2C12 myotubes + simvastatin, ATP luminescence, 48 h; scaled: DMSO 0, geranylgeraniol control 100. rescue of ATP level, % at 7.49 µM. 330,000 compounds, 0.78% hits;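 active = mean ATP rescue above about 67%, or every replicate alone reaching that limit, limit read from the data, passing the limit was not always enough; inconclusive = no clear call, values can overlap the other calls; inactive = mean under the limit and some replicate under it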;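 also: myotubes were challenged with 10 µM simvastatin during compound exposure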
esBAF inh: SWI/SNF esBAF complex inhibition | mouse ES cells, Bmi1-luciferase knock-in reporter, 24 h; 100% = twice the neutral-well signal | reporter increase, % at 12.5 µM | 350,000 compounds, 2% hits | AID 602393; in the data active = activation above about 40%; inconclusive = no clear call, values can overlap the other calls;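 also: 0% = median of the plate's neutral control wells and 100% = double that signal; a rise in the Bmi1 reporter signal indicates esBAF inhibition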
The depositor's hits bear a star; u = inconclusive; x = not tested or not shown. The list is not random: actives were taken first. Their share in the collection is about 3%.

SMILES	MITF TRPM1 HTS	Wnt bcat act	Statin myotox sup	esBAF inh
Oc1ccc(N2CCN(c3nnnn3-c3ccccc3)CC2)cc1	9	0	3	-12
COc1ccc(S(=O)(=O)N(C)C[C@H]2Oc3ccc(NC(=O)Nc4ccccc4)cc3C(=O)N([C@@H](C)CO)C[C@H]2C)cc1	x	x	-31	3
CCOC(=O)c1c(NC(=O)c2cc(C)oc2C)sc(C(=O)Nc2ccc(Cl)cc2)c1C	75	42*	-29	u
Cc1nc(NC(=O)/C=C/c2ccccc2)n[nH]1	-58	39*	-17	40
COc1ccc(Oc2nnnn2-c2ccccc2)cc1	29	3	-7	25
COCC(=O)N(C)C[C@H]1Oc2cc(-c3ccc(F)cc3)ccc2S(=O)(=O)N([C@H](C)CO)C[C@H]1C	x	x	-13	13
Cc1cc(C)n2nc(-c3ccc(F)cc3)cc2n1	x	2	6	54*
COc1ccc(S(=O)(=O)N2C[C@@H](O)COC[C@@H]3O[C@H](CC(=O)NCc4ccc(Cl)c(Cl)c4)CC[C@H]32)cc1	x	x	2	-6
O=C(COC(=O)c1cccs1)NCc1ccco1	-10	x	131*	-7
Cc1occc1-c1nnc(SC(C)C(=O)Nc2ccccc2F)o1 (stereo unspecified)	58	42*	-94	x
COc1ccc(C(=O)/C=C/c2ccc(OC)cc2OC)c(O)c1	93*	1	9	88*
CN(C(=O)c1cnc(N2CCN(c3ncccn3)CC2)c2ccccc12)c1ccc(Cl)cc1	3	x	-10	-7
CCOC(=O)c1sc(-c2ccc(OC)cc2)cc1N	99*	x	-11	76*
C[C@H]1CN([C@@H](C)CO)C(=O)c2cc(C#CCN(C)C)cnc2O[C@H]1CN(C)C(=O)NC1CCCCC1	x	x	1	-3
Cc1ccc(S(=O)(=O)Nc2ccc3c(c2)C(=O)N([C@H](C)CO)C[C@H](C)[C@H](CN(C)C(=O)Nc2ccccc2)OCCCC[C@H](C)O3)cc1	x	x	x	5
CCN(CC)c1ccc(NC(=O)c2c(OC)cccc2OC)c(C)c1	x	3	-3	-7
CCCc1cc(=O)oc2cc(OCc3ccc(C(=O)O)cc3)ccc12	23	5	5	53*
Cc1ccc(-c2nnc(OCCN3CCOCC3)c3ccccc23)cc1	-11	-2	111*	-36
COc1ccc(S(=O)(=O)Nc2ccc3c(c2)CC(=O)N([C@@H](C)CO)C[C@H](C)[C@@H](CN(C)CC2CCCCC2)O3)cc1	x	x	34	2
Cc1nc(NC(=O)CN2CCOCC2)sc1-c1ccccc1	53	14	-49	50*
O=C(C[C@@H]1CC[C@H]2[C@@H](COC[C@@H](O)CN2C(=O)Nc2ccc(Cl)cc2)O1)NCc1ccncn1	x	x	-2	4
Cc1ccc(C(=O)c2cncc(Br)c2)cc1	46	-5	5	24
O=C(C[C@@H]1CC[C@H]2[C@@H](COC[C@@H](O)CN2C(=O)c2ccccc2F)O1)NCc1ccccc1	x	x	-4	-2
COc1cc(C(=O)Nc2cccc(-c3nc4ccccc4o3)c2C)cc(OC)c1OC	-11	x	97*	10
O=C(C[C@@H]1C[C@@H]2c3cc(NC(=O)Nc4ccc(C(F)(F)F)cc4)ccc3O[C@@H]2[C@@H](CO)O1)NCC1CC1	x	x	12	-7
SMILES	MITF TRPM1 HTS	Wnt bcat act	Statin myotox sup	esBAF inh
COc1ccc(NC(=O)N2CCc3ccccc32)cc1	11	x	-53	-25
Nc1c2c(=O)oc(-c3ccccc3)cc2nn1-c1ccccc1	x	x	6	70*
O=C(Nc1sc2c(c1C(=O)O)CCC2)c1ccc(F)cc1	20	2	-3	63*
O=C(Nc1ncc(Cc2cccc(Cl)c2)s1)c1cccs1	60	x	19	47*
O=C(c1ccc(C(F)(F)F)cc1)C1CCCN(C(=O)CCN2CCCO2)C1 (stereo unspecified)	13	-3	67*	5
O=C(c1ccc(-c2ccccc2)cc1)N1CCN(c2ccccc2)CC1	73	12	6	51*
Cc1ccc(N2CN=c3s/c(=C\c4ccccn4)c(=O)n3C2)cc1	51	3	-1	77*
CO[C@@H]1CN(C)C(=O)c2cc(NS(C)(=O)=O)ccc2OC[C@H](C)N(CCC(F)(F)F)C[C@H]1C	x	x	-3	1
COc1ccc(Nc2nc(OC)nc(OC)n2)cc1	17	3	-3	12
CC(C)=CC(=O)OCc1cc([N+](=O)[O-])cc2c1OCOC2	48	41*	x	x
O=C(C1CCOCC1)N1C[C@@H]2[C@H](c3ccccc31)[C@@H](CO)N2C(=O)Cc1ccccc1	x	x	9	3

High-throughput results: PubChem BioAssay, Broad Institute
